Bioassay records from PubChem.
Compounds with a hit are over-represented: about 21% of the library has one in this group of screens.
DT40 TDP1 CPT: growth inhibition of DT40 Tdp1-/-;hTDP1 cells with camptothecin (screen for TDP1 inhibitors); actives 12% (n = 420,000); Potency, µM (highest dose often 46.2 µM), without a hit: top-dose activity change, negative = growth inhibition, most hits filed as inhibitors; chicken DT40 Tdp1-/-;hTDP1 cells + 20 nM CPT, ATP luminescence, 48 h; also: potency is read from the fitted curve at half-maximal effect; % is scaled to controls: 0 for no effect and ±100 for the full control effect; nearly all actives have a fitted effect of over 55% in size
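Cell growth measured by CellTiter-Glo luminescence after a minimum 48 h, 37 C compound exposure with 20 nM CPT in Tdp1-knockout DT40 cells stably expressing hTDP1, seeded 400/well; qHTS titration format.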
ClpP mod: qHTS Assay for Activators of ClpP; AID 651965, 2013; actives 1.9% (n = 340,000); purified B. subtilis ClpP, FRET peptide cleavage, 20 min; ATP-dependent Clp protease proteolytic subunit (Bacillus subtilis (strain 168)), P80244; Potency, µM (highest dose often 57.5 µM), without a hit: top-dose activity change, negative = active; active = well fitted falling curve with a large enough effect; inconclusive = small, poorly fitted or top-dose-only effect; inactive = no such curve, though single readings can be large or run the other way; also: potency is read from the fitted curve at half-maximal effect; the source files actives as falling curves though it sought activators and does not explain the sign; nearly all actives have a fitted effect of over 65% in size
Target sequence (P80244 whole entry, looked up): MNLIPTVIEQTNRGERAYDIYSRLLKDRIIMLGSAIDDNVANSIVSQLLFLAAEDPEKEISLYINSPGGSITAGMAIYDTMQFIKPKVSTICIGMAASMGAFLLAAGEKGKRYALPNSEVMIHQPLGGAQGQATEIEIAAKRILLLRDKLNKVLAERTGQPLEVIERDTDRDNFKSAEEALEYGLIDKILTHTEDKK
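Buffer: 100 mM Tris/HCl pH8, 100 mM KCl, 0.05% low protease BSA, 2.5% glycerol, 0.01% Tween-20. ClpP 10 microg/mL final; 20 min RT; delta FRET normalized to ADEP and DMSO controls.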
D3 ag: agonists of human D3 dopamine receptor; max activation, %; P35462; actives 0.58% (n = 410,000); AID 652048; D3R DiscoveRx beta-arrestin cells, luminescence, 90 min; in the data active = max activation above about 30%; also: 0% is about no effect
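Agonist mode: compounds and dopamine controls were applied to plated cells for 90 min at 37 degrees C after an overnight attachment at 1500 cells/well. Luminescent read-out followed 30 - 60 minutes at room temperature with DiscoveRx detection reagent.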
IL-1B inflam inh: inhibitors of inflammasome signaling (IL-1 beta secretion). activity change, % at 57.5 µM. actives 4.7% (n = 360,000). THP-1 LPS/ATP IL-1B secretion, AlphaLISA, 16 h; hits give low values; in the data active = activity change below about -50%; inconclusive = mostly about -30% to -49%; also: % is scaled to controls: 0 for no effect and ±100 for the full control effect
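Secreted IL-1B measured by AlphaLISA bead assay after 16 h compound exposure of THP-1 cells; compounds (final up to 57.5 uM) added 1 h before LPS (250 ng/mL) and ATP (1.25 mM) stimulation; lower signal means less secretion.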
DT40 TDP1 no CPT: qHTS for Inhibitors of human tyrosyl-DNA phosphodiesterase 1 (TDP1): qHTS in cells in absence of CPT; Potency, µM (top dose mostly 46.2 µM), for the others: at the highest dose activity change, negative = growth inhibition, most hits filed as inhibitors; DT40 Tdp1-/- hTDP1 cells, no CPT, ATP luminescence, 48 h; AID 686978, 2013; actives 15% (n = 420,000); also: potency is read from the fitted curve at half-maximal effect; % is scaled to controls: 0 for no effect and ±100 for the full control effect; nearly all actives have a fitted effect of over 55% in size
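A cellular qHTS used chicken DT40 cells lacking endogenous Tdp1 but carrying stably transfected human TDP1. Compounds were applied without camptothecin, and cell growth kinetics were judged by ATP-dependent luminescence after ≥48 hr.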
D3 antag: D3 dopamine receptor (human) antagonism; D3R cells, DiscoveRx beta-arrestin luminescence, antagonist mode; hits give low values; max response, negative = inhibition, %; actives 2.5% (n = 360,000); AID 652054; in the data active = max response below about -50%; inconclusive = no clear call, values can overlap the other calls; also: % is scaled to controls: 0 for no effect and ±100 for the full control effect
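Cells plated overnight at 1500 cells/well, then exposed to library compounds with dopamine controls for 90 minutes at 37 degrees C. DiscoveRx reagent added for 30–60 minutes at room temperature; luminescence read, quantitative HTS format.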
* hit, by the source's call; ? = inconclusive; / = not tested or not shown. Unless noted, calls follow the shape of the dose curve; as a rule, active = well fitted inhibition curve with a large enough effect; inconclusive = small, poorly fitted or top-dose-only effect; inactive = flat fitted curve, though single readings scatter.

SMILES	DT40 TDP1 CPT	ClpP mod	D3 ag	IL-1B inflam inh	DT40 TDP1 no CPT	D3 antag
COc1cccc(N2CCN(c3nc(C)c(C)c(=O)[nH]3)CC2)c1	1%	-3%	4	23	-11%	18
COc1ccc(-n2c(CCc3ccccc3)nnc2SCC(=O)NCc2ccccc2)cc1	?	0%	-1	-52*	?	0
CC(C)Oc1ccc(S(=O)(=O)N2CCOCC2)cc1NC(=O)c1cccc(S(=O)(=O)N2CCCC2)c1	-12%	-1%	-10	-10	-12%	19
COc1ccc(Cl)cc1NC(=O)CN(C)C(=O)c1ccc(-n2nc(C)cc2C)cc1	18µM*	-1%	-5	-26	15µM*	-2
CC(C)(C)S(=O)N1Cc2cc(C(=O)NCc3ccc4c(c3)OCO4)nc(-c3cccc(-c4ccncc4)c3)c2[C@H]1CCO (stereo partly drawn)	?	-1%	7	?	?	91
CCn1c(SCc2ccccc2F)nc(=O)c2c(C(=O)OC)cc(C3CC3)nc21	16µM*	-13%	1	/	?	/
Cc1csc(NC(=O)c2ccc3nc[nH]c3c2)n1	?	/	1	-12	23µM*	2
COc1ccc(S(=O)(=O)c2nnn(-c3ccc(C)c(Cl)c3)c2C)cc1	?	-6%	-4	/	?	/
Cc1cccc(CC(=O)NCC(=O)NCc2cc(=O)n(C)c(=O)n2C)c1	12µM*	-1%	6	1	?	2
Cc1ccc(-c2ccc3c(c2)O[C@H](CN(C)Cc2cncnc2)[C@@H](C)CN([C@H](C)CO)S3(=O)=O)cc1	?	0%	2	-29	23µM*	2
COc1ccc(C(=O)Nn2c(C)nc3ccccc3c2=O)c(OC)c1	9%	1%	2	-4	-5%	23
COC(=O)c1cc(NS(=O)(=O)c2ccc3c(c2)CCC(=O)N3)cc(C(=O)OC)c1	-17%	-22%	33*	-2	-16%	31
COc1cccc(-c2ccc3c(c2)O[C@@H](CN(C)Cc2cncnc2)[C@@H](C)CN([C@H](C)CO)S3(=O)=O)c1	23µM*	?	-11	1	9.2µM*	-19
COc1ccc(C(=O)NC2=Nc3ccccc3N=C(C)C2c2ccccc2)cc1 (stereo not drawn)	-18%	/	-6	8	?	4
Cc1ccc(NS(=O)(=O)c2ccc(C)c(NC(=O)c3ccc(S(=O)(=O)N4CCCCCC4)cc3)c2)c(C)c1	18µM*	-7%	3	8	10µM*	11
CSc1nnc(Cn2c(=O)sc3ccccc32)n1-c1ccccc1	21µM*	3%	-5	24	21µM*	-25
O=C(Nc1sc2c(c1C(=O)NCc1cccnc1)CCCC2)c1cc(=O)c2ccccc2o1	?	-1%	7	/	?	/
S=c1nc(C2CCCCC2)n(-c2ccccc2)[nH]1	?	/	13	19	23µM*	-20
Cc1ccc(C(=O)Cc2nc3ccccc3[nH]2)cc1	?	/	-12	-101*	-29%	-51*
Cc1ccc2cc3cc(C(=O)NCCCN4CCCCCC4)oc3nc2c1	?	27%	-11	0	?	-75*
Cc1cnc(C(=O)OCC(=O)Nc2ncc(Cl)cc2Cl)cn1	-6%	-2%	7	6	3%	-3
CC(C)(C)S(=O)N1Cc2cc(C(=O)NCc3ccc(Oc4ccccc4)cc3)nc(-c3cccc(-c4cc5ccccc5o4)c3)c2[C@@H]1CCO (stereo partly drawn)	?	22%	4	-6	?	92
Cc1ccc(CN=Cc2[nH]c3ccc(Br)c(Cl)c3c2O)cc1	?	-1%	-26	0	21µM*	-101*
